Active and inactive are the calls of the source. Unless noted, no rule for the calls is given here.
Experiments:
[1] = compound effects on lung adenocarcinoma cell viability – A549, calcein-AM fluorescence, 48 h, basal, profiling panel (AID 1162); conditions: higher = more signal; also: test concentration not given here
[2] = compound effects on differentiated 3T3-L1 adipocyte viability – cell-based, 3T3-L1 adipocytes, calcein-AM fluorescence, 48 h, basal, profiling panel (AID 1163); conditions: 3T3-L1 adipocytes viability, higher = more signal; also: test concentration not given here
[3] = compound effects on hepatocellular carcinoma cell viability – HepG2, calcein-AM fluorescence, 48 h, basal, profiling panel (AID 1164); conditions: higher = more signal; also: test concentration not given here
[4] = compound effects on multiple myeloma cell viability – MM1S, calcein-AM fluorescence, 48 h, basal, profiling panel (AID 1165); conditions: higher = more signal; also: test concentration not given here
[5] = calcein-AM signal in unstimulated myeloma cells – cell-based, calcein-AM fluorescence, 48 h, PK04 Diversity Set, profiling panel (AID 1166); conditions: RPMI8226 myeloma viability, higher = more signal;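 also: cells grown under basal conditions without added stimulus; test concentration not given here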
[6] = JC-1 mitochondrial signal, unstimulated HepG2 cells – cell-based, JC-1 fluorescence, 24 h, 100 nL compound, profiling panel (AID 1167); conditions: HepG2 mitochondrial potential, higher = more signal; also: test concentration not given here
[7] = JC-1 mitochondrial signal, unstimulated adipocytes – cell-based, JC-1 fluorescence, 3T3-L1 adipocytes, 24 h, 100 nL compound, profiling panel (AID 1168); conditions: JC-1 mitochondrial fluorescence, higher = more signal, called active from +8 up or from −8 down; also: test concentration not given here
[8] = JC-1 mitochondrial signal, unstimulated myeloma cells – cell-based, JC-1 fluorescence, RPMI8226, 24 h, 100 nL compound, profiling panel (AID 1169); conditions: JC-1 mitochondrial potential fluorescence, higher = more signal; also: test concentration not given here
[9] = JC-1 mitochondrial signal, unstimulated MM1S myeloma – cell-based, JC-1 fluorescence, 24 h, 100 nL compound, profiling panel (AID 1170); conditions: MM1S mitochondrial potential, higher = more signal; also: test concentration not given here
[10] = resazurin metabolic signal in A549 cells – cell-based, resazurin fluorescence, 24 h, PK04 Diversity Set, profiling panel (AID 1171); conditions: A549 viability, higher = more signal, called active from +8 up or from −8 down; also: test concentration not given here
[11] = resazurin metabolic signal in HepG2 cells – cell-based, resazurin fluorescence, 24 h, PK04 Diversity Set, profiling panel (AID 1172); conditions: HepG2 viability, higher = more signal; also: test concentration not given here
[12] = budding yeast growth changes without added modifier – OD600, strain BY4716, 24 h, basal condition, primary screen (AID 1173); conditions: S. cerevisiae BY4716 growth, OD600, 24 h; higher = more signal, called active from +8 up or from −8 down
[13] = viability profiling in MM1S myeloma cells – cell-based, resazurin fluorescence, basal, 24 h, PK04 Diversity Set, profiling panel (AID 1174); conditions: higher = more signal, called active from +8 up or from −8 down; also: test concentration not given here
[14] = biological target: Dihydroorotate dehydrogenase (quinone), mitochondrial (Plasmodium falciparum (isolate 3D7)) (UniProt Q08210); test: inhibition of P. falciparum DHODH – biochemical, C-terminal His tag, absorbance 600 nm, primary screen (AID 1175); conditions: PfDHODH enzyme, DCIP absorbance 600 nm; higher = more signal, called active from +8 up or from −8 down;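 also: recombinant parasite enzyme with a five histidine tag at its C terminus; test concentration not given here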
[15] = inhibition of PAO1 biofilm formation – strain PAO1, LB-PBS medium, absorbance 600 nm, primary screen (AID 1176); also: test concentration not given here; conditions: P. aeruginosa PAO1 growth/biofilm, A600, 12 h; higher = more signal
[16] = growth modulation of vineyard yeast isolate – strain RM11-1a, OD600, basal, 24 h, primary screen (AID 1177);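 also: cultures grown under basal conditions with no added stressor; test concentration not given here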; conditions: S. cerevisiae RM11-1a growth, OD600, 24 h; higher = more signal, called active from +8 up or from −8 down
[17] = growth of efflux-deficient E. coli DRC39 – strain DRC39, OD650, 24 h, E. coli filamentation inducers, primary screen (AID 1178);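 also: growth measured as culture turbidity by optical density at 650 nm; test concentration not given here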; conditions: E. coli DRC39 acrAB, higher = more signal, called active from +8 up or from −8 down
[18] = growth of efflux-deficient E. coli DRC39 – strain DRC39, OD650, 48 h, E. coli filamentation inducers, primary screen (AID 1179);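 also: screen aims at cell division blockers that make cells filament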; conditions: E. coli DRC39 delta-acrAB growth, higher = more signal, called active from +8 up or from −8 down
[19] = viability profiling in RPMI8226 myeloma cells – cell-based, resazurin fluorescence, basal, 24 h, PK04 Diversity Set, profiling panel (AID 1180); conditions: higher = more signal;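 also: RPMI8826 multiple myeloma cell line at 5000 cells per well; test concentration not given here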
[20] = biological target: E3 ubiquitin-protein ligase XIAP (Homo sapiens) (UniProt P98170); test: small molecules binding XIAP protein – biophysical, small-molecule microarray, fluorescence 635 nm, primary screen (AID 1181); conditions: higher = more signal;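 also: score merges 667 nm emission and signal to noise over triplicate slides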
E3 ubiquitin-protein ligase XIAP (Homo sapiens), sequence (P98170 whole entry, looked up): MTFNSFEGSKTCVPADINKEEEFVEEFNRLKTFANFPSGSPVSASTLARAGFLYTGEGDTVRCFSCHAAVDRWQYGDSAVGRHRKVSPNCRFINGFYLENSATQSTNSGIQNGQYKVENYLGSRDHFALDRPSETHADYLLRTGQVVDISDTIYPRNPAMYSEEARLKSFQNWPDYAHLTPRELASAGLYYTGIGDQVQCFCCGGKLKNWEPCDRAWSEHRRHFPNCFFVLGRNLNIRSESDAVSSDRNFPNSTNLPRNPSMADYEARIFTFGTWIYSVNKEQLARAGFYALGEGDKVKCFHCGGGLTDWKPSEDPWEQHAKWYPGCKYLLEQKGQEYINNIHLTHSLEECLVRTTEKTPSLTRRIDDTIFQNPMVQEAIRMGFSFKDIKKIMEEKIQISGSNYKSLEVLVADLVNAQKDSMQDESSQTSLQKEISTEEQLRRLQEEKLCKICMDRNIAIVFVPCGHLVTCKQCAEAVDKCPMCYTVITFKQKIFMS

Dihydroorotate dehydrogenase (quinone), mitochondrial (Plasmodium falciparum (isolate 3D7)), sequence (Q08210 whole entry, looked up): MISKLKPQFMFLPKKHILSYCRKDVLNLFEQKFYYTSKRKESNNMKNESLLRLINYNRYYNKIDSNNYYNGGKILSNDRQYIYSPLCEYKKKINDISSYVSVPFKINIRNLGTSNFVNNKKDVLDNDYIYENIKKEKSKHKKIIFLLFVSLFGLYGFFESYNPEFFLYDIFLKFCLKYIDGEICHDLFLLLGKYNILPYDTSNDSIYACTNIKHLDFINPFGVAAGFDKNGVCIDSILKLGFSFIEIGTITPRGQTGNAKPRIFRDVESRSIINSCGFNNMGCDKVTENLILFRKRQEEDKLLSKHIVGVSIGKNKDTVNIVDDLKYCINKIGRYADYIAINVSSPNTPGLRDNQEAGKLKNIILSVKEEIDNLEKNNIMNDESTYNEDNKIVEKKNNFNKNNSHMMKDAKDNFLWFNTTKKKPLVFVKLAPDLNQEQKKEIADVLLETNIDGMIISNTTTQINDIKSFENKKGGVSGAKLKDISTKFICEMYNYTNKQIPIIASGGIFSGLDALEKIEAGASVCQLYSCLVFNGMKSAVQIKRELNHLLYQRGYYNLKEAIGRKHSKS

| Compound | z-score [1] | z-score [2] | z-score [3] | z-score [4] | z-score [5] | z-score [6] | z-score [7] | z-score [8] | z-score [9] | z-score [10] | z-score [11] | z-score [12] | z-score [13] | composite z-score [14] | z-score [15] | z-score [16] | z-score [17] | z-score [18] | z-score [19] | composite z-score [20] |
| --- | --- | --- | --- | --- | --- | --- | --- | --- | --- | --- | --- | --- | --- | --- | --- | --- | --- | --- | --- | --- |
| CCCC=C(CCC)[C@@H](NS(=O)(=O)CC12CCC(CC1=O)C2(C)C)c1ccc(C(=O)OC)cc1 (stereo not given in full) | -0.672 | -0.316 | -0.915 | 0.295 | -1.06 | -2 | 0.273 (inactive) | 0.7 | -1.46 | 0.252 (inactive) | 0.602 | 0.484 (inactive) | 0.16 (inactive) | -0.929 (inactive) | 0.756 (inactive) | -0.721 (inactive) | 0.0384 (inactive) | -0.572 (inactive) | -0.123 | -0.102 |
| CCOC(=O)[C@@H]1CCCCN1C(=O)C(=O)OC | -0.856 | -0.116 | 0.0129 | 0.143 | 0.13 | -0.684 | -0.603 (inactive) | -0.0109 | 0.0743 | -0.599 (inactive) | -0.165 | 0.016 (inactive) | -0.05 (inactive) | 0.0044 (inactive) | -0.255 (inactive) | 0.245 (inactive) | -0.26 (inactive) | -0.253 (inactive) | -0.64 | 0.269 |
| COc1ccc([Si](C)(C)[C@@H]2[C@@H](CC(=O)N(CCO)Cc3ccccc3)O[C@]3(C(=O)N(Cc4cccc(N5CCCCC5=O)c4)c4ccccc43)[C@H]2C)cc1 | -1.2 | 0.579 | -2.56 | -1.43 | -3.89 | 0.56 | 1.15 (inactive) | -0.654 | -1.26 | -1.6 (inactive) | -0.369 | 0.594 (inactive) | -1.72 (inactive) | -1 (inactive) | 1.63 (inactive) | 2.63 (inactive) | 0.899 (inactive) | 0.246 (inactive) | -1.74 | -0.138 |
| CCOC(=O)C[C@H]1[C@H](OC(=O)c2ccc(C(=O)c3ccccc3)cc2)[C@@H](NC(=O)C2CCCCC2)c2cc(OCCCO)ccc2N1C(=O)c1ccc2ccccc2n1 | 0.123 | 0.347 | 2.23 | -0.436 | 1.31 | 1.9 | 1.45 (inactive) | 0.592 | -0.543 | -0.0397 (inactive) | 0.547 | -0.108 (inactive) | 0.491 (inactive) | -1.63 (inactive) | -0.312 (inactive) | 0.86 (inactive) | 0.297 (inactive) | 0.991 (inactive) | 0.0839 | -0.0141 |
